{"source": "PubChem BioAssay AID868", "about": "(SRMLSC, 2007)", "note": "Among all 190,000 compounds or so, about 3,500 (1.8%) were called active.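 How the source made its calls: active means inhibition above a set limit, 3 SD over mean compound inhibition (cut at about 8.4% in these data); inactive means the rest.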 Only a selection was taken, and actives are over-represented in it overall."}
{"test": "RAM signaling blockers in budding yeast – dse1pr::URA3 reporter, 5-FOA selection, primary screen (AID 868);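 further: 0% = DMSO-only wells with no growth and 100% = 10 µM 1-NA-PP1 full growth; inhibition rescues growth on 5-FOA so higher OD means more RAM inhibition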", "details": "S. cerevisiae dse1pr::URA3 reporter, 5-FOA growth OD615, 2 d; at 50 µM; hits give high values; analog-sensitive cbk1-as2 kinase mutant strain"}
{"smiles": "COc1ccc(C2CC(c3cccs3)=NN2C(=O)CSc2nncs2)cc1OC", "note": "(centres undefined)", "inhibition": "-0.13% (inactive)"}
{"smiles": "CC(=O)c1ccc(NC(=S)NC(=O)CC(C)C)cc1", "inhibition": "0.87% (inactive)"}
{"smiles": "CC(NC(=O)COC(=O)c1ccc(Cl)cc1O)c1ccc(F)cc1", "note": "(centres undefined)", "inhibition": "3.6% (inactive)"}
{"smiles": "O=C(CSc1ccccc1)Nc1nnc(/C=C/c2ccccc2)s1", "inhibition": "3.72% (inactive)"}
{"smiles": "N#C/C(=C(/O)COC(=O)COc1ccc(Cl)cc1)c1nc2ccccc2[nH]1", "inhibition": "3.15% (inactive)"}
{"smiles": "CCC(C)(C)n1nnnc1C(c1cccs1)N1CCN(Cc2ccccc2)CC1", "note": "(centres undefined)", "inhibition": "0.11% (inactive)"}
{"smiles": "O=c1c(Cl)c(NCc2ccc(F)cc2Cl)cnn1C12CC3CC(CC(C3)C1)C2", "inhibition": "6.9% (inactive)"}
{"smiles": "CN(c1ccccc1)c1ccc(/C=c2\\s/c(=C(/C#N)C(=O)C(C)(C)C)n(Cc3ccco3)c2=O)cc1", "inhibition": "22.5% (active)"}
{"smiles": "COc1ccc(/C(C)=N/NC(=O)CCC(=O)Nc2ccc(Cl)cc2Cl)c(OC)c1", "inhibition": "0.4% (inactive)"}
{"smiles": "COCCNC(=S)N1CCC(NC(=O)C23CC4CC(CC(C4)C2)C3)CC1", "inhibition": "-0.25% (inactive)"}
{"smiles": "COc1cc(C)c(S(=O)(=O)N2CCOCC2)c(C)c1C", "inhibition": "0.98% (inactive)"}
{"smiles": "COc1ccnc(Oc2ccccc2)n1", "inhibition": "2.23% (inactive)"}
{"smiles": "Fc1ccccc1Cn1cnc(NC(=S)NCCc2ccccc2)n1", "inhibition": "6.41% (inactive)"}
{"smiles": "COc1ccc(C(=O)Oc2cc(/C=N/NS(=O)(=O)c3ccc(C)cc3)ccc2OC)cc1", "inhibition": "5.34% (inactive)"}
{"smiles": "COc1ccc(-c2noc(CSc3ccc(C)cc3)n2)cc1", "inhibition": "2.24% (inactive)"}
{"smiles": "COC(=O)[C@H](Cc1ccccc1)NC(=O)[C@@H]1C[C@H]1[C@@H](NC(=O)OCc1ccccc1)c1ccccc1", "inhibition": "1.21% (inactive)"}
{"smiles": "COc1cc(CN2CCN(Cc3ccc(C)cc3)CC2)c([N+](=O)[O-])cc1OC", "inhibition": "-0.12% (inactive)"}
{"smiles": "O=C(Nc1cc(S(=O)(=O)N2CCOCC2)ccc1Cl)c1cc(=O)c2ccccc2o1", "inhibition": "1.91% (inactive)"}
{"smiles": "O=C(NCCCN1CCOCC1)c1ccccc1NS(=O)(=O)c1ccc(Br)cc1", "inhibition": "1.86% (inactive)"}
{"smiles": "O=C(NCc1ccccc1)[C@H]1C[C@@H]1[C@H](NP(=O)(c1ccccc1)c1ccccc1)c1ccccc1", "inhibition": "19% (active)"}
{"smiles": "COc1cc(C2C(C(=O)c3ccc(C)o3)=C(O)C(=O)N2CCc2ccccc2)ccc1O", "note": "(centres undefined)", "inhibition": "9.49% (active)"}
{"smiles": "COc1cc(C2C(C(=O)c3ccc(C)o3)=C(O)C(=O)N2Cc2cccnc2)ccc1O", "note": "(centres undefined)", "inhibition": "0.23% (inactive)"}
{"smiles": "COc1cccc(C(=O)Nc2ccc(N3CCCC3)cc2)c1", "inhibition": "1.61% (inactive)"}
{"smiles": "Cc1ccc(Cl)cc1NC(=O)COC(=O)CC(C)(C)C", "inhibition": "-1.53% (inactive)"}
{"smiles": "N#Cc1ccc(-c2nc3cc(C#N)c(C#N)cc3nc2-c2ccccc2)cc1C#N", "inhibition": "1.25% (inactive)"}
{"smiles": "COCCN(C(=O)c1ccco1)c1nnc(-c2ccc(OC)cc2)s1", "inhibition": "4.86% (inactive)"}
{"smiles": "Cc1ccccc1CN1C[C@@H]2C[C@@H](c3ccc4nsnc4c3)N3CCC[C@@]23C1=O", "inhibition": "1.56% (inactive)"}
{"smiles": "COc1ccc2c(c1)c(=O)c(C(=O)c1ccc(Cl)cc1)cn2CC(=O)Nc1ccc(F)cc1", "inhibition": "3.22% (inactive)"}
{"smiles": "COc1ccc(CCN(C)CCN2C(=O)c3ccccc3C2=O)cc1OC", "inhibition": "-0.11% (inactive)"}
{"smiles": "Cn1c(=O)c2cc(S(=O)(=O)NCCC(=O)Nc3ccc(F)cc3F)ccc2n(C)c1=O", "inhibition": "2.64% (inactive)"}
{"smiles": "CC(C)(C)N(Cc1ccccc1)C(=O)COC(=O)CCc1c[nH]c2ccccc12", "inhibition": "10.3% (active)"}
{"smiles": "CCc1nc(Nc2ccc3nccnc3c2)c2oc3ccccc3c2n1", "inhibition": "12.5% (active)"}
{"smiles": "CCOc1cc(C2C(C(=O)OC(C)C)=C(C)NC3=C2C(=O)CCC3)cc([N+](=O)[O-])c1O", "note": "(centres undefined)", "inhibition": "3.44% (inactive)"}
{"smiles": "COC(=O)Cc1ccc(Oc2ncc(C(F)(F)F)cc2Cl)cc1", "inhibition": "0.6% (inactive)"}
{"smiles": "CCc1nnc(NC(=O)c2cccs2)s1", "inhibition": "1.49% (inactive)"}
{"smiles": "CN(C)c1ccnc(Nc2ccc(F)cc2)c1C#N", "inhibition": "0.51% (inactive)"}
{"smiles": "Cc1cccc(C(=O)OCC(=O)Nc2sc3c(c2C#N)CCC3)c1", "inhibition": "3.27% (inactive)"}
{"smiles": "COc1ccc(-c2noc(-c3ccc(C)cc3)n2)cc1", "inhibition": "7.68% (inactive)"}
{"smiles": "O=C(Nc1nnc(SCc2ccc(Cl)cc2Cl)s1)C1COc2ccccc2O1", "note": "(centres undefined)", "inhibition": "4.44% (inactive)"}
{"smiles": "CCOc1ccc(NC(=S)N2CCCCCC2)cc1", "inhibition": "0.12% (inactive)"}
{"smiles": "CCOC(=O)c1cnc(-n2nc(C)cc2C)nc1NNc1cc(C)nc(-c2ccccc2)n1", "inhibition": "9.84% (active)"}
{"smiles": "CCC1C/C(=C/c2cccs2)C(=O)/C(=C/c2cccs2)C1", "note": "(centres undefined)", "inhibition": "14.8% (active)"}
{"smiles": "CCN(CC(=O)NCc1cccs1)C(=O)c1ccccc1F", "inhibition": "1.03% (inactive)"}
{"smiles": "COc1ccc(/C=C/C(=O)c2cc(Br)ccc(=O)c2O)cc1", "inhibition": "1.75% (inactive)"}
{"smiles": "Cc1c(NS(=O)(=O)c2ccc(NC3CCCC3)c([N+](=O)[O-])c2)c(=O)n(-c2ccccc2)n1C", "inhibition": "4.03% (inactive)"}
{"smiles": "CC(=O)c1cc(-c2ccccc2)n(CCC(=O)NC2CCCCCC2)c1C", "inhibition": "8.76% (active)"}
{"smiles": "Cc1c(N=Nc2ccc(N(C)C)cc2)c(=O)n(-c2ccccc2)n1C", "inhibition": "25.4% (active)"}
{"smiles": "CN(C)CCOc1cccc(Br)c1", "inhibition": "1.41% (inactive)"}
{"smiles": "Cn1cc(/C=C/C(=O)N2CCCC(C(=O)c3ccc(C(F)(F)F)cc3)C2)cn1", "note": "(centres undefined)", "inhibition": "-1.92% (inactive)"}
{"smiles": "CN1CCN(c2ccc(S(=O)(=O)N3CCCCC3)cc2NC(=O)Cc2ccccc2F)CC1", "inhibition": "1.32% (inactive)"}
{"smiles": "CCNC(=O)CC1C(=O)N(c2ccc(F)cc2)C(=O)N1Cc1cccs1", "note": "(centres undefined)", "inhibition": "0.28% (inactive)"}
{"smiles": "CCOC(=O)c1sc2nc(C)nc(SCC(N)=O)c2c1C", "inhibition": "1.57% (inactive)"}
{"smiles": "CCOC(=O)c1sc2nc(CSCC(=O)OCc3ccc(C(=O)OC)o3)[nH]c(=O)c2c1C", "inhibition": "12.6% (active)"}
{"smiles": "COc1ccc(N2CCN(C(C)=C3C(=O)c4ccccc4C3=O)CC2)cc1", "inhibition": "-1.52% (inactive)"}
{"smiles": "COCCCNC(=O)/C=C/c1ccc(OCc2c(F)cccc2Cl)cc1", "inhibition": "0.89% (inactive)"}
{"smiles": "OC1CSc2nc3ccccc3n2C1", "note": "(centres undefined)", "inhibition": "0% (inactive)"}
{"smiles": "O=C(NCCc1ccco1)c1nn(Cc2ccccc2)c(=O)c2ccccc12", "inhibition": "11.2% (active)"}
{"smiles": "Cc1ccc(NC(=O)c2cccnc2C(=O)Nc2ccc(C)cc2)cc1", "inhibition": "2.98% (inactive)"}
{"smiles": "Cc1cnc(NC(=O)CSc2nnc(-c3ccc(Cl)cc3Cl)n2N)s1", "inhibition": "2.06% (inactive)"}
